An excerpt weighted towards active compounds, which were near 3% of everything screened.
NALP1 inh: blocks the NALP1 inflammasome reconstituted in yeast. 0.61% of 280,000 active. inhibition, % at 10 µM. S. cerevisiae NALP1/ASC/caspase-1 growth, X-gal OD620, 72 h; in the data active = inhibition mostly above about 24%, no sharp cut-off; inactive = mostly below about 32%
NALP3 yeast inh: blocks the NALP3 inflammasome reconstituted in yeast; Yeast reconstituted NLRP3/ASC/caspase-1, beta-gal luminescence, 24 h; inhibition, % at 10 µM; 0.39% of 330,000 active;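 active = inhibition of 50% or more; inactive = inhibition below 50%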
Bfl-1 A1 inh: inhibitors of the anti-apoptotic protein A1, read as caspase activation; 0.066% of 330,000 active; AID 2462; MEF A1-2A-BIM cells, Caspase-Glo 3/7 luminescence, 3 h; percent of clofoctol response, vehicle zero; caspase activation, % (no concentration beside the values);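 active = over half of replicate activation scores above 10%, or exactly half above 10 with the replicate mean above 10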
CHT block: inhibits the human high affinity choline transporter. AID 488975. B-score at 10 µM. Q9GZV3. 0.86% of 310,000 active. CHT-expressing cells, membrane potential dye, choline response; hits give low values;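 active = B-score over 3 SD under the library average, and starting fluorescence ratio not unusually high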;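 also: choline stimulus applied at its EC90 after an EC20 pre-addition; B-score computed on integrated fluorescence ratio after choline addition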
Target sequence (Q9GZV3 whole entry, looked up): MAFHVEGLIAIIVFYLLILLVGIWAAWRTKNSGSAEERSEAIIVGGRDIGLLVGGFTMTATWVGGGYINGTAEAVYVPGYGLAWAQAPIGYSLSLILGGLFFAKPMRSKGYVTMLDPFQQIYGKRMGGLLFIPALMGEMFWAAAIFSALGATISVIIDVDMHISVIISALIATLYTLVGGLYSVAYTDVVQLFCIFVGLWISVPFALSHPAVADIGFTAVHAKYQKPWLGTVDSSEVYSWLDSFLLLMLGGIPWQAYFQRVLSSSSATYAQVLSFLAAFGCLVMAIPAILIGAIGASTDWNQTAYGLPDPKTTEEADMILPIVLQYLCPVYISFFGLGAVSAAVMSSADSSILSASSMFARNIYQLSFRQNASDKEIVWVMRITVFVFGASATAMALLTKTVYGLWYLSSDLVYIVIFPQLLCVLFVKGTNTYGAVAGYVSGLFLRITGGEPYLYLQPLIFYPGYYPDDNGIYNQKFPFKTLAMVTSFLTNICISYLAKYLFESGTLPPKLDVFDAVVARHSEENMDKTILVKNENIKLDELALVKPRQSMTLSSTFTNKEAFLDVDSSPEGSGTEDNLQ
SUMO Mot1 rescue: inhibitors of SUMOylation pathway: yeast Mot1-301 growth rescue. S. cerevisiae Mot1-301 growth rescue, ATP luminescence, 38.5C; percent above DMSO median, 100 means doubled. growth rescue, % at 18.8 µM. 1% of 320,000 active;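 active = every valid replicate shows activation above 250% relative to neutral control wells; inactive = the rest, any valid replicate at or below 250%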
CHT allo act: allosterically activates the human high affinity choline transporter. CHT-expressing cells, membrane potential dye, choline EC20; hits give high values; LV-AA mutant CHT in HEK293 cells. 0.49% of 310,000 active. Q9GZV3. B-score at 10 µM;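 active = initial fluorescence not abnormally high and integrated response B-score, plate-corrected, over 3 SD above library mean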
CHT block conf: human CHT inhibition, confirmatory screen. shares compounds with CHT block. CHT-expressing cells, choline membrane potential dye; LV-to-AA substituted CHT, HEK293 cells. CHT activity remaining % of control (hits give low values), % at 10 µM. 70% of 2,400 active. AID 493221;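 active = choline transporter activity left, mean of duplicates at 10 µM, below buffer-only control mean minus 3 SD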;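 also: depolarization triggered by choline at its EC90 following an EC20 pre-addition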
HEK293 CHT ctr: activity in parental HEK293 cells lacking CHT; shares compounds with CHT block; membrane potential ratio readout (active if shifted either direction beyond buffer ±3SD; no single direction) at 10 µM; 4% of 2,400 active; membrane potential dye, choline response; active = decrease or increase beyond buffer ±3SD;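 also: parental cells lack the transporter so any hit is non-specific; ratio is peak minus trough fluorescence over baseline after EC90 choline challenge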
Numbers stand for hits; . = inactive; / = no result given.

SMILES	NALP1 inh	NALP3 yeast inh	Bfl-1 A1 inh	CHT block	SUMO Mot1 rescue	CHT allo act	CHT block conf	HEK293 CHT ctr
Cc1ccc(S(=O)(=O)Oc2ccccc2/C=C2/SC(=O)NC2=O)cc1	.	.	.	-6	.	.	57%	.
O=C(COC(=O)c1ccccc1-n1cnnn1)c1ccc(F)c(F)c1	/	.	.	.	.	.	/	/
O=C1C(=O)N(CCc2c[nH]c3ccccc23)C(c2cccnc2)/C1=C(/O)c1ccccc1 (configuration not stated)	.	.	.	-6.3	.	.	.	.
Cc1cccc(N2CCN(C(=O)C3CCN(c4ncnc5c4nc4n5CCCCC4)CC3)CC2)c1C	.	.	.	.	.	.	/	/
NS(=O)(=O)c1ccc(CCNCc2ccccc2OCc2ccc(Cl)cc2)cc1	.	.	.	-5.1	.	.	27%	.
O=C(O)Cn1nnc(-c2ccc(OCc3ccccc3)cc2)n1	/	/	.	.	.	.	/	/
Cc1nc2ccccc2n1CSc1ccccc1	.	.	.	.	.	.	.	.
CCCCC(=O)OCC(=O)N1N=C(c2c[nH]c3ccccc23)C(O)C1c1ccc(OC)cc1 (configuration not stated)	.	.	.	.	.	.	/	/
CC(=O)Nc1cccc(C(=O)OC(C)C(=O)Nc2ccc(S(=O)(=O)N3CCCC3)cc2)c1 (configuration not stated)	/	.	.	-6.9	.	.	63%	.
COc1ccccc1OCC(=O)Nc1cc(S(=O)(=O)N2CCOCC2)ccc1N1CCCCC1	/	.	.	/	.	/	/	/
O=C(O)c1ccc(CN2C(=O)c3cccc4c([N+](=O)[O-])ccc(c34)C2=O)cc1	.	/	/	/	/	/	/	/
O=C(c1ccc(COc2ccccc2[N+](=O)[O-])o1)N1CCCCCC1	.	.	.	-6.1	.	.	69%	.
CCn1c(SCC(=O)Nc2ccc(C)cc2)nc2sc3c(c2c1=O)CCN(C)C3	.	.	.	.	.	.	/	/
CCOC(=O)N1CCC(NC(=O)C2CCCN(Cc3nc(-c4cccc(Cl)c4)oc3C)C2)CC1 (configuration not stated)	.	.	.	-6.4	.	.	51%	.
Cc1cc(-c2ccc(C(C)C)c(S(=O)(=O)N3CCC(C)CC3)c2)on1	.	.	.	.	.	.	/	/
C=CCSc1nc(N)c2c3c(sc2n1)CN(C)CC3	.	.	.	.	.	.	/	/
O=C(NC1CCCC1)c1cc(-c2ccccc2O)on1	.	.	.	.	.	.	/	/
Cc1ccc(Nc2nc(CSc3nnc(-c4ccc(F)cc4)n3C)cs2)cc1	.	.	.	-6	.	.	48%	.
O=C(NCCc1ccccc1)c1ccc2c(=O)[nH]c3c(C(=O)NCC4CCCO4)sc(=S)n3c2c1 (configuration not stated)	.	.	.	-10	.	.	-19%	.
CCSc1nnc(NC(=O)C(C(F)(F)F)C(F)(F)F)s1	.	.	.	.	.	.	/	/
O=C(C1CCCN(c2ncnc3c2nc2n3CCCCC2)C1)N1CCN(c2ccccc2)CC1 (configuration not stated)	.	.	.	-6.4	.	.	15%	.
Cc1cccc(C)c1NC(=O)CSc1cc(C(=O)c2nccn2C)c2ccccc2n1	.	.	.	-9.5	.	.	.	.
CCNC(=O)C1(c2ccccc2)CCCC1	/	.	.	-6.8	.	.	.	.
CCn1cc(C(=O)NCCC(C)C)c(=O)c2cc(F)c(N3CCN(C)CC3)cc21	.	.	.	.	.	.	/	/
COc1ccc(N2CCN(C(=O)c3cc(-c4cccs4)nc4ccccc34)CC2)cc1	.	.	.	-6.06	.	.	.	.
CCc1ccc2oc(C(=O)NCC(c3ccc(OC)cc3)N3CCCCC3)c(C)c2c1 (configuration not stated)	.	.	.	-6.04	.	.	61.2%	.
NC(=O)c1sc(-c2ccsc2)cc1NS(=O)(=O)c1ccc(C(F)(F)F)cc1	/	.	.	-6.91	.	.	.	.

Screening data as filed in PubChem.
